Only some compounds are listed: those with a hit (about 19% of all), similar ones and a draw of the others.
KB-3-1 tox = KB-3-1 parental cell cytotoxicity. KB-3-1 viability, CellTiter-Glo ATP luminescence, 72 h. 400,000 compounds, 1.4% hits. Potency, µM (top dose mostly 46.1 µM), usual class: cytotoxic. AID 1347075; further: nearly all actives have a fitted effect of over 60% in size
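KB-3-1 parental drug-naive adenocarcinoma cells in DMEM/10% FBS, incubated 72 h at 37 C with pin-transferred compounds across a concentration series. Viability by CellTiter-Glo luminescence; concentration-response curves fitted after normalization.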
HT1080 IDH1KD tx = HT-1080 IDH1 knockdown cell toxicity (counter line); HT-1080 IDH1 knockdown viability, ATP luminescence, 48 h; Potency, µM (top dose mostly 46.1 µM), inactives show at the top dose activity, negative = toxicity, most hits filed as cytotoxic; 360,000 compounds, 2% hits; AID 686971;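 further: 0% = DMSO wells and -100% = cell-free medium wells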
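HT-1080-IDH1KD cells (IDH1 knocked down), 750/well in RPMI with 5% FBS, treated with compound 48 h at 37 degrees C. Viability by CellTiter-Glo luminescence, normalised to DMSO and no-cell wells; concentration-response curves classed.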
TDP1 cell CPT = growth inhibition of DT40 Tdp1-/-;hTDP1 cells with camptothecin (screen for TDP1 inhibitors) | AID 686979 | 420,000 compounds, 12% hits | chicken DT40 Tdp1-/-;hTDP1 cells + 20 nM CPT, ATP luminescence, 48 h | Potency, µM (highest dose often 46.2 µM), without a hit: top-dose activity change, negative = growth inhibition, actives largely listed as inhibitors; further: nearly all actives have a fitted effect of over 55% in size
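Chicken DT40 Tdp1-/- cells complemented with human TDP1, 400 cells/well, exposed to compounds plus 20 nM camptothecin for at least 48 h at 37 C; viability read as ATP content by CellTiter-Glo luminescence.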
HT1080NT lethal = kills 2HG-producing HT-1080-NT fibrosarcoma cells. Potency, µM (doses to about 46.1 µM), for inactives: top-dose activity, negative = less viability, hits mostly cytotoxic. AID 686970. HT-1080-NT fibrosarcoma viability, CellTiter-Glo ATP luminescence, 48 h. 360,000 compounds, 1.6% hits;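 further: NT is the 2HG producing partner of a matched IDH1 knockdown line; 0% = DMSO-treated cells and -100% = media-only wells without cells; nearly all actives have a fitted effect of over 55% in size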
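Compounds were tested in concentration-response format on HT-1080-NT cells for 48 hours at 37 degrees C. Cell viability came from CellTiter-Glo luminescence; curves were classified by r2, response magnitude and activity.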
TDP1 cell noCPT = qHTS for Inhibitors of human tyrosyl-DNA phosphodiesterase 1 (TDP1): qHTS in cells in absence of CPT; DT40 Tdp1-/- hTDP1 cells, no CPT, ATP luminescence, 48 h; 420,000 compounds, 15% hits; Potency, µM (top dose mostly 46.2 µM), for the others: top-dose activity change, negative = growth inhibition, usual class: inhibitors; further: nearly all actives have a fitted effect of over 55% in size
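Stably hTDP1-transfected Tdp1-null chicken DT40 cells were treated with library compounds minus camptothecin and grown for at least 48 hr at 37 °C, after which cellular ATP was quantified by luminescence.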
KB-V1 MDR tox = KB-V1 MDR subline cytotoxicity | AID 1347076 | KB-V1 MDR cells viability, CellTiter-Glo, 72 h | 400,000 compounds, 3.4% hits | Potency, µM (titrated, usually from 46.1 µM), usual class: cytotoxic; further: nearly all actives have a fitted effect of over 60% in size
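KB-V1, DMEM (no phenol red) + 10% FBS; cpd pin-transferred, titration series; 72 h, 37 degrees C; CellTiter-Glo, luminescence. Data normalized, curve-fit.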
* hit, by the source's call; i = inactive; ? = inconclusive; nt = no result given. The call rests on the fitted dose curve; in most records, active means well fitted curve in the direction sought with a large enough effect; inconclusive means small, poorly fitted or top-dose-only effect, or another doubt; inactive means no such curve, though single readings can be large; an effect the other way counts as inactive or inconclusive. Unless noted, on the % scale 0 is the no-effect control and ±100 the full control effect; potency means the concentration at half of the fitted maximal effect.

SMILES	KB-3-1 tox	HT1080 IDH1KD tx	TDP1 cell CPT	HT1080NT lethal	TDP1 cell noCPT	KB-V1 MDR tox
CC(=O)c1cccc(NC(=O)CCc2nc3sc4c(c3c(=O)[nH]2)CCCC4)c1	i	-17.9%	?	?	13µM*	i
O=C(NCC(c1ccco1)N1CCN(c2ccccc2)CC1)C1CCCCC1 (configuration not stated)	i	1.5%	?	-0.9%	23.1µM*	?
CCn1c2ccccc2c2nnc(SCc3ccccc3)nc21	i	-17.5%	?	1.1%	?	?
Fc1ccc(NC(=S)NC2CC3CCCC(C2)N3Cc2cccs2)cc1 (configuration not stated)	i	-5.0%	3.4%	-0.5%	-8.0%	i
COc1nc(OC)nc(N2CCC(C(=O)NC3CCCCCC3)CC2)n1	i	0.7%	?	-1.4%	-28.4%	10.3µM*
COC(=O)c1cc(=O)n(Cc2cccs2)c(=Nc2ccc(F)cc2)s1	?	?	?	?	20.6µM*	i
Cc1ccccc1Cn1c(C)c(CNCc2ccccc2)c(C(=O)O)c1C	i	nt	-1.0%	nt	-28.3%	i
Cn1nnc2c(NCc3ccccc3Cl)ncnc21	nt	nt	-9.7%	nt	-9.8%	nt
CCOc1ccccc1NC(=O)c1cc(-c2cc(OC)c(OC)c(OC)c2)nc2ccccc12	i	-14.9%	10.3µM*	-18.3%	7.31µM*	?
COc1ccc(C(=O)N2CCCCC2c2cc(C(=O)Nc3cccc(C#N)c3)no2)cc1 (configuration not stated)	i	0.0%	23.1µM*	10.8%	?	i
CCCC(=O)C1=C(c2ccc(C)c(C)c2)N(C(=O)CCC)n2c(CC)nnc2S1	nt	nt	?	nt	23.1µM*	nt
O=C(O)C1=CC[C@@H](c2ccc(Cl)cc2)N(S(=O)(=O)c2ccc(Cl)cc2)C1	i	1.0%	-9.1%	3.0%	-17.6%	i
CCC(=O)N1CCc2cc(Br)cc(S(=O)(=O)N3CCCC(C(=O)Nc4cc(C)ccc4OC)C3)c21 (configuration not stated)	i	nt	-20.8%	nt	?	i
O=C(NCc1ccccc1F)C1CCCN1C(=O)NC1CCCCC1 (configuration not stated)	i	0.2%	17.1%	-0.3%	-2.0%	20.6µM*
Cc1nnc(N2CCC(C(=O)NC3CCCCC3)CC2)c2nn(-c3ccc(Cl)cc3)c(C)c12	i	nt	-7.5%	nt	-6.5%	i
Cc1ccc(Cl)cc1Nc1nn2c(=O)c3ccc(C(=O)Nc4ccc(F)cc4)cc3nc2s1	i	nt	3.66µM*	nt	2.31µM*	i
Cc1cc(C)n(CC(O)COc2c(C)cccc2C)n1 (configuration not stated)	i	15.6%	-23.4%	21.7%	3.7%	i
CC[n+]1c(C)n(C)c2cc(S(=O)(=O)N(C)C)ccc21	i	-0.3%	15.2%	-1.4%	0.5%	i
CCN(CC)c1ccc(NC(=O)CN2C(=O)CSc3ncccc32)c(C)c1	?	-4.9%	5.17µM*	-8.8%	7.31µM*	?
CN1CCN(C(=O)Cn2ncc3c4ccccc4n(Cc4ccc(F)cc4)c3c2=O)CC1	i	nt	14.6µM*	nt	7.31µM*	i
O=c1cc(-c2ccccc2O)oc2cc(O)cc(O)c12	nt	nt	29.9µM*	nt	21.1µM*	nt
Cc1ccccc1-n1c(-c2ccoc2C)n[nH]c1=S	i	6.9%	?	-1.9%	?	i
CN(C)c1cccc(CNC(=O)c2csc([C@H]3C[C@H](O)[C@@H](CO)O3)n2)c1	i	2.8%	-1.2%	11.4%	5.4%	i
CCCc1ccc2oc(C(=O)NCCN3CCCC(C(N)=O)C3)c(C)c2c1 (configuration not stated)	i	-16.1%	?	-19.1%	?	i
CNc1nc(Cl)c(SC)c(NCc2cccc(OC)c2)n1	i	-6.6%	?	-24.2%	23.1µM*	i
SMILES	KB-3-1 tox	HT1080 IDH1KD tx	TDP1 cell CPT	HT1080NT lethal	TDP1 cell noCPT	KB-V1 MDR tox
CC(C)NC(=S)Nc1ccc2cn[nH]c2c1	i	3.6%	0.1%	1.8%	-24.2%	i
N#CCOC(=O)/C=C/c1ccc2c(c1)OCO2	i	1.2%	-7.1%	16.5%	-16.1%	i
O=C(Nc1ccc(Br)cc1)Nc1cnccn1	?	0.1%	?	-1.5%	?	?
O=C(Nc1ccc(S(=O)(=O)N2CCCC2)cc1)c1ccc(Cl)nc1	i	-11.1%	?	-14.9%	?	i
CC1=C(C(=O)Nc2ccc(Cl)cc2)C(c2cccs2)n2nc(SCc3cccc(Cl)c3)nc2N1 (configuration not stated)	i	nt	-3.0%	nt	-21.4%	?
Cc1ccc(-c2noc(-c3ccccc3OCC(=O)Nc3ccccc3[N+](=O)[O-])n2)cc1	i	nt	-5.4%	nt	15.0%	i
COc1ccc(C(NC(C)=O)c2cc(Cl)c3cccnc3c2O)cc1 (configuration not stated)	?	11.6µM*	8.2µM*	?	8.2µM*	i
CCOc1cccc(C(=O)NC(=S)Nc2ccc(N3CCN(CC)CC3)cc2)c1	i	?	?	?	23.1µM*	i
CCOC(=O)c1c(NC(=O)CCN2CCOCC2)sc(C)c1-c1ccccc1	i	-4.1%	20.6µM*	-5.0%	23.1µM*	i
CNc1ccc(C=C2c3ccccc3-c3ccccc32)cc1	?	nt	?	nt	12.6µM*	?
CCc1ccc(CNC(=O)c2ccc(Cn3c(=O)c4cccn4c4cccnc43)cc2)cc1	i	nt	?	nt	0.461µM*	i
Cc1cc(NC(=O)COc2ccccc2C)ccc1NC(=O)c1ccco1	i	-0.4%	23.1µM*	-10.5%	16.4µM*	i
CCC1Oc2ccc(C)cc2N(CC(=O)N2CCN(c3ccc(F)cc3)CC2)C1=O (configuration not stated)	i	0.8%	20.6µM*	-5.7%	18.4µM*	i

Screens from PubChem BioAssay.
